The values that follow come from PubChem BioAssay (EPA / NIEHS).

Test [1] is described as follows: TOX21_p53_BLA_p4_viability: Viability Assessment in the Tox21 HCT-116 p53 Agonism Beta-lactamase Assay, Phase 4 (AID 2283597).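 Note: hits lower the luminescence signal meaning cytotoxicity.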 An outline of the steps:
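We seeded HCT116 p53 reporter cells at 4000/well and waited 5 h. We then added compounds in DMSO at a 217-fold dilution and incubated for 16 h. Viability was read as CellTiter-Glo luminescence after 30 min at RT.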

Test [2] addresses Cellular tumor antigen p53 (Homo sapiens) (UniProt P04637). Briefly: TOX21_p53_BLA_p5_ratio: Tox21 HCT-116 p53 Agonism Beta-lactamase Assay, Ratio, Phase 5 (AID 2283599). An outline of the steps: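 HCT-116 cells carrying a p53-inducible beta-lactamase reporter were seeded at 4000 cells/well and dosed after 5 h with compound in DMSO (217-fold dilution). After 16 h at 37C, CCF4-AM substrate was added for 2 h, and the 460/530 nm emission ratio was scored as gain-of-signal versus DMSO.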

Test [3] is described as follows: TOX21_p53_BLA_p5_viability: Viability Assessment in the Tox21 HCT-116 p53 Agonism Beta-lactamase Assay, Phase 5 (AID 2283600). The method in brief:
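Compounds, pinned from DMSO at 217-fold dilution, were left on the cells for 16 h. The viability endpoint was ATP content measured by CellTiter-Glo luminescence, where falling signal reflects cytotoxicity.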

In test [4] the target is Cellular tumor antigen p53 (Homo sapiens) (UniProt P04637). Description: TOX21_p53_BLA_p4_ratio: Tox21 HCT-116 p53 Agonism Beta-lactamase Assay, Ratio, Phase 4 (AID 2283601). An outline of the steps:
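HCT116 cells carrying an inducible beta-lactamase reporter were plated at 4000 cells/well, rested 5 h, then exposed to compounds in DMSO (217-fold dilution) for 16 h at 37C. CCF4-AM substrate was loaded 2 h at room temperature; 460/530 nm emission ratio scored gain-of-signal versus DMSO.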

Each structure is given as a SMILES string. Results filed as inconclusive are left out. Active and inactive are the calls of the source. Rule for the calls: active = hit-call score of the fitted dose curve at least 0.9, where 1 is the maximum; inconclusive = response in the unintended direction; inactive = score below 0.9.

Cellular tumor antigen p53 (Homo sapiens), sequence (P04637 whole entry, looked up): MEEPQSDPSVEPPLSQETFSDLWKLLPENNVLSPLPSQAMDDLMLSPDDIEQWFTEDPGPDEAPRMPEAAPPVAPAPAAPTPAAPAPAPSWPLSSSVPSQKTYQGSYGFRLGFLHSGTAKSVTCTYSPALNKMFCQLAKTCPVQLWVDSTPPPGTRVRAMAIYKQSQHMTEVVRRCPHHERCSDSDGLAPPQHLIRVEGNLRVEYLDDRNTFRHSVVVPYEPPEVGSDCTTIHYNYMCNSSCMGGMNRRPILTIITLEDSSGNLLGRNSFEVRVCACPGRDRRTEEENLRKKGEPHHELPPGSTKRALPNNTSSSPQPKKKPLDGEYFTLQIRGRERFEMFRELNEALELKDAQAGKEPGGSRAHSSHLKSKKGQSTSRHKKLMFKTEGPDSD

Turning to `C[C@@H]1CC[C@@]2(OC1)O[C@H]1C[C@H]3[C@@H]4CC[C@H]5C[C@@H](O)CC[C@]5(C)[C@H]4CC(=O)[C@]3(C)[C@H]1[C@@H]2C`, the call in test [1], in test [2], in test [3] and in test [4] was inactive.
Regarding `C=CCC=CC`, the result in test [1] and in test [3] was inactive.
With `Cc1ccc(C=O)cc1C`, the compound was classed as inactive in test [1], in test [2] and in test [3].
For the compound `CCC(=O)CC`, the outcome in test [1] and in test [3] was inactive.
Consider `CCCCCCCC/C=C\CCCCCCCC(=O)OCCOC(=O)CCCCCCC/C=C\CCCCCCCC`, for which the outcome in test [1] and in test [4] was inactive.
With `Nc1ccc([N+](=O)[O-])c(N)c1`, the compound was classed as inactive in test [1] and in test [4].
On to `CN1CCC[C@@H]1Cc1c[nH]c2ccc(CCS(=O)(=O)c3ccccc3)cc12`, for which, in test [2], the result was inactive.
Take `O=CC1CC=CCC1` (centres undefined): the compound was classed as inactive in test [1], in test [3] and in test [4].
Take `COC(=O)N[C@H](C(=O)N[C@@H](Cc1ccccc1)[C@@H](O)CN(Cc1ccc(-c2ccccn2)cc1)NC(=O)[C@@H](NC(=O)OC)C(C)(C)C)C(C)(C)C`: the result in test [1], in test [2] and in test [4] was inactive.
In the case of `Cc1onc(-c2c(Cl)cccc2Cl)c1C(=O)N[C@@H]1C(=O)N2[C@@H]1SC(C)(C)[C@@H]2C(=O)O`, the compound was called inactive in test [1] and in test [3].
For `CCCCCCCCCCCc1ccccc1`, the result in test [1] and in test [4] was inactive.
Turning to `Cl.Cl.N.N.[Cl-].[Cl-].[Pt+2]`, the outcome in test [2] was inactive.
On to `CC(C(=O)O)c1ccc(CC2CCCC2=O)cc1` (centres undefined), for which the call in test [1], in test [2], in test [3] and in test [4] was inactive.
For the compound `FC(F)(F)c1ccccc1Cl`, the outcome in test [1] and in test [4] was inactive.
As for `CC(C)CCOC(=O)C=Cc1ccccc1`, the outcome in test [2] was inactive.
Regarding `CCC(CO)(CO)[N+](=O)[O-]`, the compound was classed as inactive in test [1] and in test [3].
Consider `Fc1ccccc1-c1ccccc1`, for which the result in test [1], in test [2] and in test [3] was inactive.
